We go through 23 compounds from PubChem BioAssay (NCI).

Values joined by “and” are separate entries in the source; they are usually repeats but may differ in a detail not shown here. Equal entries are not always repeated. The panel holds about 79,000 compounds, 15% with a hit somewhere; the sample as a whole holds those more often. Values without a mark were called inactive. Active and inactive are the calls of the source. No stated cut-off is given here; in the data, active means growth inhibition above about 70%; inactive means the rest.

A short description of one assay: NCI Yeast Anticancer Drug Screen. Data for the rad50 strain (AID 155).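 Further: 0% = growth of vehicle-only cultures of the same strain.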 Particulars: S. cerevisiae rad50 strain growth inhibition; at 5.0 µM (retest, dose inferred, filed as 0.5); hits give high values. Here is the method: Growth inhibition of yeast strains with defined genetic alterations is measured as a screen for potential anti-cancer activity. Selected strains with alterations in DNA damage repair or cell cycle control were exposed to compounds and growth inhibition was measured relative to vehicle treated controls. The strain used in this assay is rad50
For the compound `CCC[CH2][Sn]1([CH2]CCC)[O]CC(CN2CCOCC2)[O]1` (stereo unspecified), the growth inhibition was 27%.

On to `CC(=O)Nc1c2sscc-2n(C)c1=O`, for which the growth inhibition is 98% (active).

Consider `O=C(N/N=C/c1cc(Br)cc(Br)c1[O-])c1ccccc1O.O=C(N/N=C/c1cc(Br)cc(Br)c1[O-])c1ccccc1O.[Mn+2]`, for which the growth inhibition was 96% (active).

On to `CCC[CH2][Sn]1([CH2]CCC)[O]CC(COc2c(Cl)cc(Cl)cc2Cl)[O]1` (stereo unspecified), for which the growth inhibition is 94% (active).

With `O=[N+]([O-])c1ccc2c3c(cccc13)CC2`, the growth inhibition is 15%.

`CC(=O)OCC12CC(O)C(C)=CC1OC1C(O)C(OC(C)=O)C2(C)C12CO2` (stereo unspecified): the growth inhibition was 8%.

With `c1cs[c]([Hg][c]2cccs2)c1`, the growth inhibition is 99% (active).

As to `CCN(CC)C(=S)[S-].CCN(CC)C(=S)[S-].O=C(O)CC([S-])C(=O)O.[Fe+3]` (stereo unspecified), the growth inhibition is 4%.

Turning to `COc1cc(/C=C\[N+](=O)[O-])ccc1O`, the growth inhibition was 87% (active).

The assay is the same for the next values; noted with them: S. cerevisiae rad50 strain growth inhibition; at 50.0 µM (retest, dose inferred, filed as 5.0); hits give high values.
As to `CCC[CH2][Sn]1([CH2]CCC)[O]CC(CN2CCOCC2)[O]1` (stereo unspecified), the growth inhibition is 34%.

As to `CC(=O)Nc1c2sscc-2n(C)c1=O`, the growth inhibition is 99% (active).

With `O=C(N/N=C/c1cc(Br)cc(Br)c1[O-])c1ccccc1O.O=C(N/N=C/c1cc(Br)cc(Br)c1[O-])c1ccccc1O.[Mn+2]`, the growth inhibition was 94% (active).

In the case of `CCC[CH2][Sn]1([CH2]CCC)[O]CC(COc2c(Cl)cc(Cl)cc2Cl)[O]1` (stereo unspecified), the growth inhibition was 94% (active).

As for `O=[N+]([O-])c1ccc2c3c(cccc13)CC2`, the growth inhibition was 86% (active).

For `CC(=O)OCC12CC(O)C(C)=CC1OC1C(O)C(OC(C)=O)C2(C)C12CO2` (stereo unspecified), the growth inhibition is 33%.

Turning to `c1cs[c]([Hg][c]2cccs2)c1`, the growth inhibition was 98% (active).

`CCN(CC)C(=S)[S-].CCN(CC)C(=S)[S-].O=C(O)CC([S-])C(=O)O.[Fe+3]` (stereo unspecified): the growth inhibition is 98% (active).

On to `COc1cc(/C=C\[N+](=O)[O-])ccc1O`, for which the growth inhibition was 99% (active).

The assay is the same for the next values; noted with them: S. cerevisiae rad50 strain growth inhibition; at 50.0 µM; hits give high values.
In the case of `CCOP(O)(=S)OCC`, the growth inhibition is 16.8% and 9.55% and 2.25%.

As for `CCC[CH2][Sn]1([CH2]CCC)[O]CC(CN2CCOCC2)[O]1` (stereo unspecified), the growth inhibition was 87.7% (active).

Take `CC(=O)Nc1c2sscc-2n(C)c1=O`: the growth inhibition is 93.2% (active).

Regarding `C/C(=N\N=C(\[Se])N(C)C)c1ccccn1`, the growth inhibition is 86.9% (active).

Turning to `O=C(N/N=C/c1cc(Br)cc(Br)c1[O-])c1ccccc1O.O=C(N/N=C/c1cc(Br)cc(Br)c1[O-])c1ccccc1O.[Mn+2]`, the growth inhibition is 97.6% (active).

As to `O=[N+]([O-])c1ccc(/C=C/c2ccc(Cl)c(S(=O)(=O)F)c2)c(Cl)c1`, the growth inhibition was 15.6%.

On to `CCC[CH2][Sn]1([CH2]CCC)[O]CC(COc2c(Cl)cc(Cl)cc2Cl)[O]1` (stereo unspecified), for which the growth inhibition was 91.2% (active).

On to `CCCCSP(SCCCC)N1CCCCC1`, for which the growth inhibition was 94.7% (active).

As for `CCN(CC)CCN1C(=O)NC(=O)C(CC)(c2ccccc2)C1=O` (stereo unspecified), the growth inhibition is 4.1%.

For `COc1ccc(CC#N)cc1`, the growth inhibition was -51.1%.

In the case of `O=c1[nH]c(O)c(N=Nc2ccc([N+](=O)[O-])cc2[N+](=O)[O-])c(=O)[nH]1`, the growth inhibition is 14.7%.

As to `O=[N+]([O-])c1ccc2c3c(cccc13)CC2`, the growth inhibition is 6.7%.

Take `COc1cc([C@@H]2c3cc4c(cc3C[C@H]3COC(=O)[C@@H]32)OCO4)cc(OC)c1OC`: the growth inhibition is 5.2%.

For the compound `C=CC(C)(C)C12CC3C(=O)N/C(=C\c4cnc[nH]4)C(=O)N3C1Nc1ccccc12` (stereo unspecified), the growth inhibition is -33.4%.

As to `CC1CC2OC(=O)C(CN3CC3)C2CC2(C)C(O)CC(O)C12` (stereo unspecified), the growth inhibition is 32.2%.

As for `CC(=O)OCC12CC(O)C(C)=CC1OC1C(O)C(OC(C)=O)C2(C)C12CO2` (stereo unspecified), the growth inhibition is 91.8% (active).

Turning to `c1cs[c]([Hg][c]2cccs2)c1`, the growth inhibition was 99.7% (active).

As to `CC(C)CC(NC(=O)C(Cc1ccccc1)NC(=O)CNC(=O)CNC(=O)C(N)Cc1ccc(O)cc1)C(=O)O` (stereo unspecified), the growth inhibition was 0.9%.

With `COc1ccc(C=O)cc1`, the growth inhibition was 41.5%.

Consider `O=NNc1nc2ccccc2[nH]1`, for which the growth inhibition was 6.5%.

`CCN(CC)C(=S)[S-].CCN(CC)C(=S)[S-].O=C(O)CC([S-])C(=O)O.[Fe+3]` (stereo unspecified): the growth inhibition is 61.8%.

On to `O=[As](O)(O)c1cc(N=Nc2ccc(-c3ccc(N=Nc4cc([As](=O)(O)O)c(O)cc4O)cc3)cc2)c(O)cc1O`, for which the growth inhibition was 0.1%.

`COc1cc(/C=C\[N+](=O)[O-])ccc1O`: the growth inhibition is 99.2% (active).
